Test results: PubChem BioAssay (NCATS)
Records with an inconclusive call do not appear. Active and inactive are the calls of the source. Unless noted, calls come from the whole dose curve; as a rule, active = well fitted cell-killing curve with a large enough effect; inconclusive = small, poorly fitted or top-dose-only effect, or effect the other way; inactive = no such curve, though single readings can be large or run the other way.

How the values were obtained:
[1] = Quantitative High-Throughput drug screen in 47 multiple myeloma cell lines against the NCATS MIPE library collection: PCM6_Riken cell viability assay (AID 1919870); note: nearly all actives have a fitted effect of over 30% in size; note: potency is the fitted concentration of half-maximal effect
Method in brief: (§1)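 MIPE 4.0 approved/investigational drugs; 500 cells/well; 48 h 37 °C humidified 5% CO2; CTG luminescence readout; DMSO = 100%, media = 0% viability.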

[2] = Quantitative High-Throughput drug screen in 47 multiple myeloma cell lines against the NCATS MIPE library collection: RPMI8226_ATCC cell viability assay (AID 1919871); note: nearly all actives have a fitted effect of over 30% in size; note: potency is the fitted concentration of half-maximal effect
Method in brief: as §1

[3] = Quantitative High-Throughput drug screen in 47 multiple myeloma cell lines against the NCATS MIPE library collection: OPM2_DSMZ cell viability assay (AID 1919872); note: nearly all actives have a fitted effect of over 30% in size; note: potency is the fitted concentration of half-maximal effect
Method in brief: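 Relative luminescence from CellTiter-Glo served as the viability signal, referenced to DMSO-treated (100%) and cell-free medium (0%) controls. Treatment lasted 48 hours at 37C with 500 cells per well.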

[4] = Quantitative High-Throughput drug screen in 47 multiple myeloma cell lines against the NCATS MIPE library collection: KMS11_JCRBsus cell viability assay (AID 1919873); note: nearly all actives have a fitted effect of over 50% in size; note: potency is the fitted concentration of half-maximal effect
Method in brief: as §1

[5] = Quantitative High-Throughput drug screen in 47 multiple myeloma cell lines against the NCATS MIPE library collection: KMS28BM_JCRB cell viability assay (AID 1919874); note: nearly all actives have a fitted effect of over 35% in size; note: potency is the fitted concentration of half-maximal effect
Method in brief: as §1

[6] = qHTS drug screen for cell cycle checkpoint inhibitors in PARPi-resistant BRCA-mutant ovarian cancer cell lines. (AID 1963452; calls by dose curve); settings: PEO1/OlaR viability, CellTiter-Glo luminescence, 96 h, stronger effect = lower value
Method in brief: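 PEO1, PEO4 and PEO1/OlaR ovarian cancer cells, 600 per well, exposed 96 h at 37C to a dilution series. Viability read by CellTiter-Glo luminescence, normalized to DMSO and empty wells; activity summarized as Z-AUC.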

[7] = measured here: PEO1 parental Z-AUC

Structure (SMILES)	Potency [1]	Potency [2]	Potency [3]	Potency [4]	Potency [5]	Z-AUC [6]	Z-AUC [6, 7]	Z-AUC ([6]; measured here: PEO4 Z-AUC)
CC(C)(F)C[C@H](N[C@@H](c1ccc(-c2ccc(S(C)(=O)=O)cc2)cc1)C(F)(F)F)C(=O)NC1(C#N)CC1	inactive	20.9 µM (active)	inactive	inactive	inactive	-0.727 (inactive)	1.36	0.322
CCOC(=O)N1CCN([N+]([O-])=NOc2cc(ON=[N+]([O-])N3CCN(C(=O)OCC)CC3)c([N+](=O)[O-])cc2[N+](=O)[O-])CC1	6.62 µM (active)	9.35 µM (active)	18.7 µM (active)	5.9 µM (active)	7.43 µM (active)	–	–	–
OCCn1cc(-c2ccc3c(c2)CCC3=NO)c(-c2ccncc2)n1	20.9 µM (active)	inactive	inactive	–	–	–	–	–
C[C@@H]1[C@H](C)CC[C@]2(C(=O)O)CC[C@]3(C)C(=CC[C@@H]4[C@@]5(C)CC[C@H](O)C(C)(C)[C@H]5CC[C@]43C)[C@@H]12	12.1 µM (active)	27 µM (active)	42.9 µM (active)	inactive	–	–	–	–
CCN(CC)CCCCNc1nc2cc(Cl)c(Cl)cc2nc1-c1ccc(-c2cccs2)s1	8.33 µM (active)	10.5 µM (active)	10.5 µM (active)	8.33 µM (active)	7.43 µM (active)	–	–	–
COc1cc2nc(-c3cc(F)ccc3O)nc(N[C@@H]3CNC[C@@H]3C(C)(C)O)c2cc1OC	2.96 µM (active)	23.5 µM (active)	16.6 µM (active)	5.26 µM (active)	4.18 µM (active)	–	–	–
CC(C)c1c(C(=O)Nc2ccccc2)c(-c2ccccc2)c(-c2ccc(F)cc2)n1CC[C@H](O)C[C@@H](O)CC(=O)O	16.6 µM (active)	10.5 µM (active)	–	–	–	–	–	–
CC(C)CN(C[C@H](O)[C@H](Cc1ccccc1)NC(=O)O[C@H]1CCOC1)S(=O)(=O)c1ccc(N)cc1	13.2 µM (active)	inactive	–	–	–	–	–	–
C[C@@H]1[C@H](O)[C@@H](C)C=CC=CC=CC=CC=CC=CC=C[C@H](O[C@@H]2O[C@H](C)[C@H](O)[C@H](N)[C@@H]2O)C[C@@H]2O[C@](O)(C[C@@H](O)C[C@@H](O)[C@H](O)CC[C@@H](O)C[C@@H](O)CC(=O)O[C@H]1C)C[C@H](O)[C@@H]2C(=O)O	3.32 µM (active)	–	–	–	–	–	–	–
Cc1nc(NC(=O)N2CCC[C@@H]2C(N)=O)sc1-c1csc(C(C)(C)C)n1	4.69 µM (active)	–	–	–	–	–	–	–
COc1ccc2ccc(=O)oc2c1CC=C(C)C	inactive	–	–	–	–	–	–	–
Cc1ccc(NC(=O)Nc2cc(C(F)(F)F)ccc2F)cc1Nc1ccc2c(c1)NC(=O)C2=Cc1ccc[nH]1	3.32 µM (active)	–	–	–	–	–	–	–
CCc1cc(-c2n[nH]c(C)c2-c2ccc3c(c2)OCCO3)c(O)cc1O	8.33 µM (active)	6.62 µM (active)	7.43 µM (active)	1.87 µM (active)	11.8 µM (active)	0.644 (inactive)	0.497	0.316
O=C(c1ccc(F)c(F)c1Nc1ccc(I)cc1F)N1CC(O)([C@H]2CCCCN2)C1	16.6 µM (active)	20.9 µM (active)	13.2 µM (active)	18.7 µM (active)	20.9 µM (active)	–	–	–
Fc1ccc(C(c2ccc(F)cc2)N2CCN(CC=Cc3ccccc3)CC2)cc1	5.9 µM (active)	16.6 µM (active)	inactive	–	–	–	–	–
Cc1ccccc1-n1c(Cn2nc(-c3cccc(O)c3)c3c(N)ncnc32)nc2cccc(C)c2c1=O	5.9 µM (active)	13.2 µM (active)	8.33 µM (active)	6.62 µM (active)	7.43 µM (active)	-1.13 (inactive)	-0.546	-0.912

Structure (SMILES)	Potency [1]	Potency [2]	Potency [3]	Potency [4]	Potency [5]	Z-AUC [6]	Z-AUC [6, 7]	Z-AUC ([6]; measured here: PEO4 Z-AUC)
NC(=O)c1ncn([C@@H]2O[C@H](CO)[C@@H](O)[C@@H]2O)n1	inactive	inactive	inactive	inactive	–	–	–	–
CN[C@@H]1CN(c2ccc3c(=O)c(C(=O)O)cn(-c4nccs4)c3n2)C[C@@H]1OC	3.23 µM (active)	12.9 µM (active)	–	–	–	–	–	–
COc1ccc(-c2nc3ccc(C4=NNC(=O)CC4C)cc3[nH]2)cc1 (stereo not given)	inactive	inactive	inactive	inactive	inactive	–	–	–
COC(=O)Nc1ccc(-c2nc(N3CCOCC3)c3cnn(C4CCN(C(=O)OC)CC4)c3n2)cc1	1.87 µM (active)	0.332 µM (active)	2.35 µM (active)	0.166 µM (active)	0.59 µM (active)	0.0604 (inactive)	-0.0911	-0.355
COc1cc(Cl)cn2c(-c3cccc(NC4CNC4)n3)cnc12	14.8 µM (active)	inactive	inactive	–	–	–	–	–
C[C@H]1O[C@@H](n2cc(F)c(=O)[nH]c2=O)[C@H](O)[C@H]1O	8.33 µM (active)	9.35 µM (active)	inactive	7.43 µM (active)	inactive	–	–	–
CC(O)=C(C#N)C(=O)Nc1ccc(C(F)(F)F)cc1	20.9 µM (active)	6.62 µM (active)	inactive	–	–	–	–	–
Oc1cc(O)cc(C=Cc2ccc(O)c(O)c2)c1	10.5 µM (active)	–	–	–	–	–	–	–
Nc1[nH]nc2nnc(-c3c(-c4ccccc4)nn4ccccc34)cc12	7.43 µM (active)	inactive	inactive	0.235 µM (active)	0.166 µM (active)	-0.433 (inactive)	0.0529	-0.206
COc1ccc(-c2cc(=O)c3c(O)cc(O[C@@H]4O[C@H](CO[C@@H]5O[C@@H](C)[C@H](O)[C@@H](O)[C@@H]5O)[C@@H](O)[C@H](O)[C@@H]4O)cc3o2)cc1O	11.8 µM (active)	inactive	inactive	inactive	inactive	–	–	–
CCC(=O)OCC(=O)[C@@]1(OC(=O)CC)[C@@H](C)C[C@@H]2[C@H]3CCC4=CC(=O)C=C[C@]4(C)[C@@]3(F)[C@@H](O)C[C@@]21C	7.43 µM (active)	0.418 µM (active)	–	–	–	–	–	–
Cc1c(C(=O)Nc2ccc(N3C[C@@H](C)O[C@@H](C)C3)nc2)cccc1-c1ccc(OC(F)(F)F)cc1	inactive	16.6 µM (active)	23.5 µM (active)	inactive	inactive	–	–	–
CC1CNc2c(cccc2S(=O)(=O)N[C@@H](CCCN=C(N)N)C(=O)N2CC[C@@H](C)C[C@@H]2C(=O)O)C1 (stereo not given in full)	inactive	inactive	inactive	inactive	inactive	1.14 (inactive)	0.686	1.06
CC1(C)[C@H]2CC[C@]3(C)[C@@H](C(=O)C=C4[C@@H]5C[C@@](C)(C(=O)O)CC[C@]5(C)CC[C@]43C)[C@@]2(C)CC[C@@H]1O	inactive	inactive	inactive	inactive	inactive	–	–	–
C[C@@H](O)[C@H]1C(=O)N2C(C(=O)OCOC(=O)C(C)(C)C)=C(SC3CN(C4=NCCS4)C3)[C@H](C)[C@H]12	23.5 µM (active)	inactive	inactive	inactive	–	–	–	–
